Tests used:
[1] = target: T1, Ephrin type-B receptor 1 (Homo sapiens) (UniProt P54762); conditions: at 10 µM
T1 sequence (whole entry): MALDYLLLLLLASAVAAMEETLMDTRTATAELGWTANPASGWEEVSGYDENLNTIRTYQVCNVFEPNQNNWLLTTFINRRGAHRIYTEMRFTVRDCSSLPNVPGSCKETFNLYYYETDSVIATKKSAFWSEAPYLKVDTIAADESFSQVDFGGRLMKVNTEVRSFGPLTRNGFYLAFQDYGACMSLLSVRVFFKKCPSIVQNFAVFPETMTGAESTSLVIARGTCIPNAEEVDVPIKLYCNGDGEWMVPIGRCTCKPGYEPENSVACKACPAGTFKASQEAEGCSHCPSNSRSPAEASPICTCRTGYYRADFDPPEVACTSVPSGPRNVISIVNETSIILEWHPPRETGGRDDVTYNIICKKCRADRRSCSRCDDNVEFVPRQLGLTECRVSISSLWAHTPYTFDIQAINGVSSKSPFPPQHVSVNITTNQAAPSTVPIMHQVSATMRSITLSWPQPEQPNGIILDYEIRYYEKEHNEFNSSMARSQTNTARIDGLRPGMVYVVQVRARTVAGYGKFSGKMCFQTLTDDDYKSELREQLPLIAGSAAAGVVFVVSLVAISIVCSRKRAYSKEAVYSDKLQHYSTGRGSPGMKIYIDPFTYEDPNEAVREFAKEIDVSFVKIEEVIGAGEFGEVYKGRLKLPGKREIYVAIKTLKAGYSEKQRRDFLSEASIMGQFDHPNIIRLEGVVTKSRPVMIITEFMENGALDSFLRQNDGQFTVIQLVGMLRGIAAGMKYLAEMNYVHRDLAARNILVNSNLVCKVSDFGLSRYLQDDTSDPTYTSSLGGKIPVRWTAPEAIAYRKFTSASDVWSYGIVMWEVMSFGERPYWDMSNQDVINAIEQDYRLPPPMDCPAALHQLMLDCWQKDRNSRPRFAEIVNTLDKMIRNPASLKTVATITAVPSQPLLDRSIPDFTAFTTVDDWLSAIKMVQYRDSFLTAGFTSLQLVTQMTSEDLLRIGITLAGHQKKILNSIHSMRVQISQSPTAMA

[2] = target: T2, Ephrin type-B receptor 2 (Homo sapiens) (UniProt P29323); conditions: at 1 µM
T2 sequence (whole entry): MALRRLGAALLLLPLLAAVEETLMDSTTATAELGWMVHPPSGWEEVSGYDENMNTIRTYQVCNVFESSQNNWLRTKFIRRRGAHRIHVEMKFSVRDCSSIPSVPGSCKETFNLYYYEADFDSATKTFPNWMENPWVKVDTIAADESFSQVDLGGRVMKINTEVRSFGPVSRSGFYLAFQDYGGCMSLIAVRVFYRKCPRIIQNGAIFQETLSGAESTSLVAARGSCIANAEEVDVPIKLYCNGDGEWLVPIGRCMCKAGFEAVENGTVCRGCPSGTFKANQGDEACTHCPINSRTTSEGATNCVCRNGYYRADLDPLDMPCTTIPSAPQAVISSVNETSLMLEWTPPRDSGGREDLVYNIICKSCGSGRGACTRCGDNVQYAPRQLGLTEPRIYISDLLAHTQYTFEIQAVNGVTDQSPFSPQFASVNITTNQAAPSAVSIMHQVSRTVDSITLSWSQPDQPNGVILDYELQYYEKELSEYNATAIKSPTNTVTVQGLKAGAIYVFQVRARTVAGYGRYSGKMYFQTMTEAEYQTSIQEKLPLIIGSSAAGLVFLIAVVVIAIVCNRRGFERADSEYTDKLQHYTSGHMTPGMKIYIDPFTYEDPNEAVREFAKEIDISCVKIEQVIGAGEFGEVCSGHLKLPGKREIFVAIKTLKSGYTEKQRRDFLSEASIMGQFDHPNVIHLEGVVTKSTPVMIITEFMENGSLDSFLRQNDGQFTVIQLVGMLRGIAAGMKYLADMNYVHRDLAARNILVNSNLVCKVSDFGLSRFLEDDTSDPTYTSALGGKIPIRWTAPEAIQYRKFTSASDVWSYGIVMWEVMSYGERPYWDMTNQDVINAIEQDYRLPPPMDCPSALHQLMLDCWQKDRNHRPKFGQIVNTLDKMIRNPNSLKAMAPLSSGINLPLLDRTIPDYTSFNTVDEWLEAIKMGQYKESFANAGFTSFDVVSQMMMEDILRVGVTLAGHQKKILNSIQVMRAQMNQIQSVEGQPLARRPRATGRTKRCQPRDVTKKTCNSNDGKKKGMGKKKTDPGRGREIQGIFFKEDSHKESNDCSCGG

[3] = target: T2, Ephrin type-B receptor 2 (Homo sapiens); conditions: at 10 µM
[4] = target: T3, Ephrin type-B receptor 3 (Homo sapiens) (UniProt P54753); conditions: at 1 µM
T3 sequence (whole entry): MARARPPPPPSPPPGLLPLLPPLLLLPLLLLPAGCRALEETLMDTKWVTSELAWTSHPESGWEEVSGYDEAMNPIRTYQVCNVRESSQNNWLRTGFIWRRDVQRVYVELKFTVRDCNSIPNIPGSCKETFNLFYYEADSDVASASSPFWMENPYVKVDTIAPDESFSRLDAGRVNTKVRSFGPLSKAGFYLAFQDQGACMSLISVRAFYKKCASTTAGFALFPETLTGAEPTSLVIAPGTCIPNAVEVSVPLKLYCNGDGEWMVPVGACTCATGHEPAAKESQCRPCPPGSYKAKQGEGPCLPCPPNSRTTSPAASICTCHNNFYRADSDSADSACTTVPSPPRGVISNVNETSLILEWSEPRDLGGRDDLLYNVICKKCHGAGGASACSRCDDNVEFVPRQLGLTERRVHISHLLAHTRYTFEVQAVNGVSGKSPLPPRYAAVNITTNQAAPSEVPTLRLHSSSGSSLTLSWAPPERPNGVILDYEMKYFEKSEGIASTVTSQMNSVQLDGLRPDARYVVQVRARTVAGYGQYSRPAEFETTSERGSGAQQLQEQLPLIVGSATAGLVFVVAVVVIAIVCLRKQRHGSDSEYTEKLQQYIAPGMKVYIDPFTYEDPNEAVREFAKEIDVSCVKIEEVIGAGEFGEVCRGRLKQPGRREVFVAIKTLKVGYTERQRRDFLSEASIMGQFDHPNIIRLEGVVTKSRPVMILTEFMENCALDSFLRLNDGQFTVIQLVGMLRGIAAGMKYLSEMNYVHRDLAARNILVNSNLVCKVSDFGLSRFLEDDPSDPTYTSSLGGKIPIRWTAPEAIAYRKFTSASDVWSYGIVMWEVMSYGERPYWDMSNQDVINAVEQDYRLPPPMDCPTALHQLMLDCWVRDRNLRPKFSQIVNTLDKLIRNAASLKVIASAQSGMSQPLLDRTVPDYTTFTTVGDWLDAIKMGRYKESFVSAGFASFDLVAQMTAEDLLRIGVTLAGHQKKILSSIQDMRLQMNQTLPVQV

[5] = target: T3, Ephrin type-B receptor 3 (Homo sapiens); conditions: at 10 µM
[6] = target: T4, Ephrin type-B receptor 4 (Homo sapiens) (UniProt P54760); conditions: at 1 µM
T4 sequence (whole entry): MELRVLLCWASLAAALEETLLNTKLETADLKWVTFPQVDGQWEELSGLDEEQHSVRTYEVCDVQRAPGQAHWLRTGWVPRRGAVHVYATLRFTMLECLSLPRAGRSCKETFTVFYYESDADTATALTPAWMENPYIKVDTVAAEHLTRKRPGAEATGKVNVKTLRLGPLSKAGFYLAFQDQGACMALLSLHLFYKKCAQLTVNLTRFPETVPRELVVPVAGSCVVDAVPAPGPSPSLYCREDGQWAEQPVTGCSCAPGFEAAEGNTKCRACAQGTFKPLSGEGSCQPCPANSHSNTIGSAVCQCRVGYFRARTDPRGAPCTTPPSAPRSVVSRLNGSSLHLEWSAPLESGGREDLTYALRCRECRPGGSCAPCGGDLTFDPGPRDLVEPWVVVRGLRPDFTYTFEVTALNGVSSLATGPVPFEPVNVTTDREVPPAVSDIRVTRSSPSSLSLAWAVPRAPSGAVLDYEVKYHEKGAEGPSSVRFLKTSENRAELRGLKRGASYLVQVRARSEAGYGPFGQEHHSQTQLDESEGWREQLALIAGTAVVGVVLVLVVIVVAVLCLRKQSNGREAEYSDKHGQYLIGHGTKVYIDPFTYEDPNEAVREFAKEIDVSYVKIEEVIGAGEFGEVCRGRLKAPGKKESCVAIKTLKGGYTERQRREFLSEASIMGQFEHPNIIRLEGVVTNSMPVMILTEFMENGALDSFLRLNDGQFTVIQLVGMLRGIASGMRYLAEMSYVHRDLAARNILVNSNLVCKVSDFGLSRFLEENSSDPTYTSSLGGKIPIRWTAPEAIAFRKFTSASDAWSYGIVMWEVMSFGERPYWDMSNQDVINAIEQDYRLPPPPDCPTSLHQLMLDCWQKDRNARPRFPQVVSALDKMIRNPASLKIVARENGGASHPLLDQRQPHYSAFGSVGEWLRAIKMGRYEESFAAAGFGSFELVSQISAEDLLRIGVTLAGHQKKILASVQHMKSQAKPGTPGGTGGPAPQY

[7] = target: T4, Ephrin type-B receptor 4 (Homo sapiens); conditions: at 10 µM
[8] = target: Receptor tyrosine-protein kinase erbB-4 (Homo sapiens) (UniProt Q15303); conditions: at 1 µM
Chain of Receptor tyrosine-protein kinase erbB-4 (Homo sapiens) (Q15303 whole entry): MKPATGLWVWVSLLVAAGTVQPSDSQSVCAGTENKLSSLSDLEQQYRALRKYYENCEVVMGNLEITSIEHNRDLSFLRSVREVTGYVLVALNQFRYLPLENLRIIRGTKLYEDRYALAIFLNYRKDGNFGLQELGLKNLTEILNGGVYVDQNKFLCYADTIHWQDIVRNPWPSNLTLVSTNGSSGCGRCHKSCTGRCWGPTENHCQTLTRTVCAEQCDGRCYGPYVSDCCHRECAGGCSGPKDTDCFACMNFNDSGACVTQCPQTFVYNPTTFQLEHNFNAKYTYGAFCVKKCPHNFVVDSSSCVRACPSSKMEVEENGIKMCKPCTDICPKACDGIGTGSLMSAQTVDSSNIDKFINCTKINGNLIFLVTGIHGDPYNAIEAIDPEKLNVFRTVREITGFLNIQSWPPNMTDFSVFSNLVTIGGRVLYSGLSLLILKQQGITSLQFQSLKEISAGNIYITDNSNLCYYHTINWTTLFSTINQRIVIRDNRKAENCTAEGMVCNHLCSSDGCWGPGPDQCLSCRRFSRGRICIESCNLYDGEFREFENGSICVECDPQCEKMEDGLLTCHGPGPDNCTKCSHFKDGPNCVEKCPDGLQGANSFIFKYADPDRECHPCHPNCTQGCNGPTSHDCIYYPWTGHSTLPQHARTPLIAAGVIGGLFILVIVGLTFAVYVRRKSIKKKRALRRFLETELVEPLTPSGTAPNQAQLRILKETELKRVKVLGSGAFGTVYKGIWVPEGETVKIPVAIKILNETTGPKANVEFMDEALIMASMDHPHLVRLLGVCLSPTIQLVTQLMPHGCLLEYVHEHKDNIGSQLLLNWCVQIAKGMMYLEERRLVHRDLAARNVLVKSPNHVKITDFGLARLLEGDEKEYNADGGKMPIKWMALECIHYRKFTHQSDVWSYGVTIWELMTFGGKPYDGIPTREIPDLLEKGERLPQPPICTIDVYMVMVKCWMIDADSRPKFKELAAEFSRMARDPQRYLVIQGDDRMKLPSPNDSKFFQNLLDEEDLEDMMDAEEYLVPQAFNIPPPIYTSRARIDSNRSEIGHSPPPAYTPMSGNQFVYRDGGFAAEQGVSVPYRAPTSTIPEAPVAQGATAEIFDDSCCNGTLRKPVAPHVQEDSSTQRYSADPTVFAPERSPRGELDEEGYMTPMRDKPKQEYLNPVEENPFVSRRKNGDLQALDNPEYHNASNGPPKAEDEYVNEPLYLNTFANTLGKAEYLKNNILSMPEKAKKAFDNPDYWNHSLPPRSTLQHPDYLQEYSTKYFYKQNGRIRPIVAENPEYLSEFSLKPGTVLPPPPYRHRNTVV

[9] = target: Receptor tyrosine-protein kinase erbB-4 (Homo sapiens) (UniProt Q15303); conditions: at 10 µM
[10] = target: Focal adhesion kinase 1 (Homo sapiens) (UniProt Q05397); conditions: at 1 µM
[11] = target: Focal adhesion kinase 1 (Homo sapiens) (UniProt Q05397); conditions: at 10 µM
[12] = target: Fibroblast growth factor receptor 1 (Homo sapiens) (UniProt P11362); conditions: at 1 µM
[13] = target: Fibroblast growth factor receptor 2 (Homo sapiens) (UniProt P21802); conditions: at 1 µM
Chain of Fibroblast growth factor receptor 2 (Homo sapiens) (P21802 22-821 limits assumed): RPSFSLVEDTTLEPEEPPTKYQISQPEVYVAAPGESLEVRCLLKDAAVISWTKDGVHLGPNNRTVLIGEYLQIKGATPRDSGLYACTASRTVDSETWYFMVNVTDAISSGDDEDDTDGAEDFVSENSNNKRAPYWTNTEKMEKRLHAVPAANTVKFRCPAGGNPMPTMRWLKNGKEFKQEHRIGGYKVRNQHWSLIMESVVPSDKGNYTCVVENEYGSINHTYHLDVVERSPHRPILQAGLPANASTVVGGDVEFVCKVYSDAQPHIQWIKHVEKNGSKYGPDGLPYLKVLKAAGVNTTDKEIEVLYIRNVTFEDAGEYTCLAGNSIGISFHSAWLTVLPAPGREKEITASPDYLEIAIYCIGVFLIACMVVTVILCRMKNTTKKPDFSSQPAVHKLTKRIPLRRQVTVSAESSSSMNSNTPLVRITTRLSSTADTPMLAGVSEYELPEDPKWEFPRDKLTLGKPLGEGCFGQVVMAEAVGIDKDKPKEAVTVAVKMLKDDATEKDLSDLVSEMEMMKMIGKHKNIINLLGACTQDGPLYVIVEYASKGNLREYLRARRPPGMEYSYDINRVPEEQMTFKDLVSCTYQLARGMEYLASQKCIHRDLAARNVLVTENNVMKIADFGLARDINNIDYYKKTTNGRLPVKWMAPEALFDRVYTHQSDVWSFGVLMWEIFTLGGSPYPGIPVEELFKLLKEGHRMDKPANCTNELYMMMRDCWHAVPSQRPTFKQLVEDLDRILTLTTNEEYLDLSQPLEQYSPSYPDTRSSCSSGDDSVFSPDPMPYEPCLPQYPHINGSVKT

[14] = target: Fibroblast growth factor receptor 2 (Homo sapiens) (UniProt P21802); conditions: at 10 µM
[15] = target: Fibroblast growth factor receptor 3 (Homo sapiens) (UniProt P22607); conditions: at 1 µM
Chain of Fibroblast growth factor receptor 3 (Homo sapiens) (P22607 23-806 limits assumed): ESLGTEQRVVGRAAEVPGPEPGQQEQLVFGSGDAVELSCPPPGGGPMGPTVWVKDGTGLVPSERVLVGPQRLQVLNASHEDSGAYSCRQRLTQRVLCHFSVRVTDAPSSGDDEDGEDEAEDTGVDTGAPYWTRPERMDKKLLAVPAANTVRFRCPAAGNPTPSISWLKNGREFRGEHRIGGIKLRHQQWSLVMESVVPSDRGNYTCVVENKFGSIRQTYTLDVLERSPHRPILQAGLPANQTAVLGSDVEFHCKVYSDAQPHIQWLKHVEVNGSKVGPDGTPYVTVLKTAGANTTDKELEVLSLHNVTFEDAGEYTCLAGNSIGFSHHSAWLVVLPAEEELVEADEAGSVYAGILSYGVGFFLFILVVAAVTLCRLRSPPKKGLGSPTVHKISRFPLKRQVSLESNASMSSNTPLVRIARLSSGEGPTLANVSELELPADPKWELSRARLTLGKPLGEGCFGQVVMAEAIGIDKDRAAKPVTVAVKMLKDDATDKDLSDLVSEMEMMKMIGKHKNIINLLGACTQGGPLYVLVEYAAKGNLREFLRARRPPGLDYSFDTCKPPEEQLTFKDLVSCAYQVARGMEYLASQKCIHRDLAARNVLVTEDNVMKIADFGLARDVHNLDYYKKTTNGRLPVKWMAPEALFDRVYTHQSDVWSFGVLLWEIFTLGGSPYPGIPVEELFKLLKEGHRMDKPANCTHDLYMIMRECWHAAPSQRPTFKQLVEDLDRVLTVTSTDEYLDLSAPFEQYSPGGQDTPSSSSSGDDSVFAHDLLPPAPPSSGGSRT

[16] = target: Fibroblast growth factor receptor 3 (Homo sapiens) (UniProt P22607); conditions: at 10 µM
[17] = target: Fibroblast growth factor receptor 4 (Homo sapiens) (UniProt P22455); conditions: at 1 µM
Chain of Fibroblast growth factor receptor 4 (Homo sapiens) (P22455 22-802 limits assumed): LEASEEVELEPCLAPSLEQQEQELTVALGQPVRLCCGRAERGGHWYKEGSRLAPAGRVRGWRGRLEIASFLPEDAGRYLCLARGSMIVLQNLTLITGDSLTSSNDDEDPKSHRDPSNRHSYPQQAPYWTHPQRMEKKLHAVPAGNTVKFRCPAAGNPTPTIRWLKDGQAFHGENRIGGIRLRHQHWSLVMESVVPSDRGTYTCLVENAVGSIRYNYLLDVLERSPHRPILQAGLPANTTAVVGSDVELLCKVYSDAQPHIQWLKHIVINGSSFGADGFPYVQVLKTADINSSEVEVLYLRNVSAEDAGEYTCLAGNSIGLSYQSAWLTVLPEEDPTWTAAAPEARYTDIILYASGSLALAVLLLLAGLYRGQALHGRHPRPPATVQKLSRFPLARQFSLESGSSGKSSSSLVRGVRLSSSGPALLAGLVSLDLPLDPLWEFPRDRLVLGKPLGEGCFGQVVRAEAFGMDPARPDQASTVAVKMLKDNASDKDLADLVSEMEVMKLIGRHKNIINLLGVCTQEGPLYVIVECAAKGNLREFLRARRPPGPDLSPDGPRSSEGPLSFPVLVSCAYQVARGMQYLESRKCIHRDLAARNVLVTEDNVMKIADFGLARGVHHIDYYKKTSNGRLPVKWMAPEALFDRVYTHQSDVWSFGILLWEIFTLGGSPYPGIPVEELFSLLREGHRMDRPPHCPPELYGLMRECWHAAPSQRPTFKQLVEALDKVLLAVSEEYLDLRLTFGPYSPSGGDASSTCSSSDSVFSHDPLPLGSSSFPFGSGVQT

[18] = target: Fibroblast growth factor receptor 4 (Homo sapiens) (UniProt P22455); conditions: at 10 µM
[19] = target: Tyrosine-protein kinase Fer (Homo sapiens) (UniProt P16591); conditions: at 1 µM
Chain of Tyrosine-protein kinase Fer (Homo sapiens) (P16591 whole entry, looked up): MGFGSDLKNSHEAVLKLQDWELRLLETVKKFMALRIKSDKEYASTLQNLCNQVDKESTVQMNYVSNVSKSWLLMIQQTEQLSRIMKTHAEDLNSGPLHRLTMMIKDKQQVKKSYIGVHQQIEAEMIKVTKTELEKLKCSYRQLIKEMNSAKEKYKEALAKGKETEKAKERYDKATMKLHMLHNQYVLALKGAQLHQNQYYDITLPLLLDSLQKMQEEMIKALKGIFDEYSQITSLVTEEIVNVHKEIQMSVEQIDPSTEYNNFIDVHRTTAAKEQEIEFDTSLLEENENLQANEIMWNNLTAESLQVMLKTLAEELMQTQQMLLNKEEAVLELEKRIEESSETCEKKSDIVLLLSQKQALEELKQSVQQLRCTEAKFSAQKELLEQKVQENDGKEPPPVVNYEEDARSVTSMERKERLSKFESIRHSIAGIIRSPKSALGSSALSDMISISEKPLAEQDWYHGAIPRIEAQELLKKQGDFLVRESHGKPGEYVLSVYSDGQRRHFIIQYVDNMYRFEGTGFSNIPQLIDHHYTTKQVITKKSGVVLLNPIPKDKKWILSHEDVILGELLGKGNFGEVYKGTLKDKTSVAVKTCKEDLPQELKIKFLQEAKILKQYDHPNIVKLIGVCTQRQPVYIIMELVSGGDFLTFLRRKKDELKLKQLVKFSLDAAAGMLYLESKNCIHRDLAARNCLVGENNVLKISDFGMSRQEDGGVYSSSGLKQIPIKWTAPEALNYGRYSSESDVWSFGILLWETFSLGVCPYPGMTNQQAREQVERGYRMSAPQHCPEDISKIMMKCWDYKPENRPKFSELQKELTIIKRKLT

[20] = target: Fibroblast growth factor receptor 1 (Homo sapiens) (UniProt P11362); conditions: at 10 µM

Row | Structure (SMILES) | residual activity [1] [%] | residual activity [2] [%] | residual activity [3] [%] | residual activity [4] | residual activity [5] [%] | residual activity [6] [%] | residual activity [7] [%] | residual activity [8] [%] | residual activity [9] [%] | residual activity [10] [%] | residual activity [11] [%] | residual activity [12] [%] | residual activity [13] [%] | residual activity [14] [%] | residual activity [15] [%] | residual activity [16] [%] | residual activity [17] [%] | residual activity [18] [%] | residual activity [19] [%] | residual activity [20] [%]
1 | CC(C)(C)c1cc(C=C(C#N)C#N)cc(Br)c1O | 96 | 116 | 121 | 96% (inactive) | 121 | 102 | 110 | 114 | 132 | 149 | 104 | 108 | 99 | 105 | 126 | 99 | 118 | 102 | 120 | –
2 | CC(C)[C@H](CO)Nc1nc(Nc2cccc(Cl)c2)c2ncn(C(C)C)c2n1 | 15 | 71 | 3 | – | – | 37 | 4 | – | – | 65 | 13 | 98 | – | – | – | 56 | 118 | – | 90 | 15
3 | CCc1nc(-c2ccc(OC)cc2)[nH]c1-c1ccncc1 | – | 120 | 115 | 110% (inactive) | 111 | 112 | 101 | – | 108 | 115 | 81 | 104 | 121 | – | – | 124 | 102 | 109 | 104 | 80
4 | COc1ccc2c(c[n+](C)c3c4cc5c(cc4ccc23)OCO5)c1OC | 91 | 121 | 121 | 126% (inactive) | 133 | 94 | 119 | 96 | 79 | 140 | 93 | 85 | – | – | – | 57 | – | 100 | – | 44
5 | c1cc(-c2cnn3cc(-c4ccc(OCCN5CCCCC5)cc4)cnc23)ccn1 | 0 | 25 | 0 | 118% (inactive) | 117 | 20 | -1 | 129 | 100 | 123 | – | 47 | – | – | – | – | – | 72 | – | 5
